Experimental data from PubChem BioAssay (NCI).
Compounds without any hit were thinned out: in the full panel of roughly 83,000, 20% have a hit.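 Assay: single dose, 48 h. Readout: percent growth (0 = no net growth; negative = cell death). Active: <10.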 A number with no mark means an inactive call. Calls of active or inactive are those of the source.

How the values were obtained:
Test in all cases: NCI-60 one-dose screen, 48 h (100 = growth as untreated, 0 = no growth, -100 = all killed)
Settings in all cases: 10 µM unless noted
[1] = system: NCI-H23 lung
[2] = system: NCI-H226 lung
[3] = system: HOP-62 NSCLC
[4] = system: NCI-H460 lung
[5] = system: HOP-92 NSCLC
[6] = system: NCI-H522 lung
[7] = system: A549/ATCC NSCLC
[8] = system: 786-0 renal
[9] = system: COLO 205 colon
[10] = system: DU-145 prostate
[11] = system: K-562 leukemia
[12] = system: MALME-3M melanoma
[13] = system: MDA-MB-231 breast
[14] = system: RXF 393 renal
[15] = system: SF-268 CNS
[16] = system: SF-295 CNS
[17] = system: SF-539 CNS
[18] = system: UACC-257 melanoma
[19] = system: M14 melanoma
[20] = system: NCI-H322M lung

SMILES: Nc1nc2ncc(CCNc3ccc(C(=O)O)cc3)nc2c(=O)[nH]1
- growth [1]: 108%
- growth [2]: 100%
- growth [3]: 113%
- growth [4]: 114%
- growth [5]: 97.8%
- growth [6]: 100%
- growth [7]: 105%
- growth [8]: 104%
- growth [9]: 105%
- growth [10]: 128%
- growth [11]: 115%
- growth [12]: 137%
- growth [13]: 107%
- growth [14]: 112%
- growth [15]: 120%
- growth [16]: 110%
- growth [17]: 101%
- growth [18]: 104%
- growth [19]: 107%

SMILES: Cn1c(NCCc2ccc(O)c(O)c2)nc2c1c(=O)n(Cc1ccc(Br)cc1)c(=O)n2C
- growth [1]: 86.4%
- growth [2]: 84.1%
- growth [3]: 108%
- growth [4]: 94.3%
- growth [5]: 61.1%
- growth [6]: -26.6% (active)
- growth [7]: 83.9%
- growth [8]: 82%
- growth [9]: 50.5%
- growth [10]: 78.9%
- growth [11]: 81%
- growth [12]: 81.4%
- growth [13]: 69.2%
- growth [14]: 81%
- growth [15]: 68.4%
- growth [16]: 98%
- growth [17]: 79.1%
- growth [18]: 88.5%
- growth [19]: 96.5%

SMILES: C#CC(F)(F)[C@]1(O)CC[C@H]2[C@@H]3CCC4=CC(=O)CCC4=C3[C@@H](c3ccc(C4CC4)cc3)C[C@@]21C
- growth [1]: -53.3% (active)
- growth [2]: 63.3%
- growth [3]: 9.06% (active)
- growth [4]: 57.1%
- growth [5]: -60.2% (active)
- growth [6]: -70.1% (active)
- growth [7]: 11.5%
- growth [8]: -77.3% (active)
- growth [9]: 29.5%
- growth [10]: 30.3%
- growth [11]: 14.3%
- growth [12]: -71.7% (active)
- growth [13]: -10.3% (active)
- growth [14]: 31.1%
- growth [15]: -60.5% (active)
- growth [16]: -59.6% (active)
- growth [17]: -84.3% (active)
- growth [18]: 77.8%
- growth [19]: 62.2%

SMILES: COc1ccc(C2C(C#N)=C(N)Oc3n[nH]c(-c4cccs4)c32)cc1I (configuration not stated)
- growth [1]: 92.8%
- growth [2]: 98.3%
- growth [3]: 81.7%
- growth [4]: 101%
- growth [5]: 88.2%
- growth [6]: 83.2%
- growth [7]: 87.1%
- growth [8]: 99.1%
- growth [9]: 117%
- growth [10]: 107%
- growth [12]: 102%
- growth [13]: 102%
- growth [14]: 93.9%
- growth [15]: 91.2%
- growth [16]: 94.4%
- growth [17]: 85.6%
- growth [18]: 89.4%
- growth [19]: 90%

SMILES: Cn1cc(C(=O)c2nc(-c3c[nH]c4ccc(F)cc34)no2)c2cc(F)ccc21
- growth [1]: 88%
- growth [2]: 69.5%
- growth [3]: 91.2%
- growth [4]: 96.4%
- growth [5]: 85.5%
- growth [6]: 80.1%
- growth [7]: 104%
- growth [8]: 103%
- growth [9]: 94.5%
- growth [10]: 101%
- growth [11]: 66.1%
- growth [12]: 87.3%
- growth [13]: 108%
- growth [14]: 108%
- growth [15]: 96%
- growth [16]: 98%
- growth [17]: 95.1%
- growth [18]: 99.2%
- growth [19]: 97%

SMILES: O=c1nc2oc3ccc4ccccc4c3cc-2s1
- growth [1]: 45.5%
- growth [2]: 37.5%
- growth [3]: 23%
- growth [5]: 14.2%
- growth [6]: -3.74% (active)
- growth [7]: 35.1%
- growth [8]: 23%
- growth [9]: 30.4%
- growth [10]: 19%
- growth [11]: 11.9%
- growth [12]: 45.2%
- growth [13]: 42.7%
- growth [14]: -18.5% (active)
- growth [15]: 40.8%
- growth [16]: 9.97% (active)
- growth [17]: -25.1% (active)
- growth [18]: 51.6%
- growth [19]: -33.4% (active)

SMILES: COC(=O)[C@@H]1CCCN1C(=O)[C@@H]1CCCN1C(=O)[C@H](Cc1ccccc1)NC(=S)Nc1cc(C(F)(F)F)cc(C(F)(F)F)c1
- growth [1]: 89.2%
- growth [2]: 80.2%
- growth [20]: 89.7%
- growth [3]: 89.8%
- growth [5]: 58.9%
- growth [6]: -11.4% (active)
- growth [7]: 15.6%
- growth [8]: 82.4%
- growth [9]: 82.7%
- growth [10]: 40.4%
- growth [12]: 94.8%
- growth [13]: 62.8%
- growth [14]: 83.8%
- growth [15]: 35%
- growth [16]: 92.9%
- growth [17]: 94%
- growth [18]: 11.8%
- growth [19]: 89.3%

SMILES: O=C(/C=C/c1cccc(Cl)c1)c1ccc(O)c(CN2CCN(c3cc4c(cc3F)c(=O)c(C(=O)O)cn4C3CC3)CC2)c1
- growth [2]: 62%
- growth [20]: 37.8%
- growth [3]: 37.2%
- growth [4]: 44%
- growth [5]: 21.8%
- growth [6]: 17.3%
- growth [7]: 25.8%
- growth [8]: 33.6%
- growth [9]: 136%
- growth [10]: 34.6%
- growth [11]: 20.4%
- growth [12]: 44.1%
- growth [13]: 70.5%
- growth [14]: 39.5%
- growth [15]: 36.9%
- growth [16]: 43.5%
- growth [17]: 40.9%
- growth [18]: 80.5%
- growth [19]: 43%

SMILES: Nc1ccc(-c2cc3c(Nc4ccc(Oc5cccc(C(F)(F)F)c5)c(Cl)c4)ncnc3s2)cc1
- growth [1]: 69.6%
- growth [2]: 69%
- growth [3]: 90.2%
- growth [4]: 69.5%
- growth [5]: 87.8%
- growth [6]: 53.6%
- growth [7]: 51.4%
- growth [8]: 73.9%
- growth [9]: 91.3%
- growth [10]: 72.5%
- growth [11]: 24.9%
- growth [12]: 91.8%
- growth [13]: 95.1%
- growth [14]: 35.7%
- growth [15]: 66.1%
- growth [16]: 77.2%
- growth [17]: 74.5%
- growth [18]: 77%
- growth [19]: 86.6%

SMILES: COc1cccc(NC(=O)c2sc3nc(C)c(C(C)=O)cc3c2N)c1
- growth [1]: 65.5%
- growth [2]: 83.7%
- growth [20]: 45.5%
- growth [3]: 44.7%
- growth [5]: 52%
- growth [6]: 40.1%
- growth [7]: 20.5%
- growth [8]: 58.5%
- growth [9]: -1.6% (active)
- growth [10]: 23.3%
- growth [12]: 71.2%
- growth [13]: 58.5%
- growth [14]: 51.6%
- growth [15]: 69.8%
- growth [16]: 29.9%
- growth [17]: 32%
- growth [18]: 60.1%
- growth [19]: 23.7%

SMILES: Cc1cc(N[C@@H]2CCC[C@H](Nc3ccnc4cc(Cl)ccc34)C2)nc(N2CCCCCC2)n1
- growth [1]: -30.3% (active)
- growth [2]: -38.9% (active)
- growth [3]: -69.7% (active)
- growth [4]: -70.9% (active)
- growth [5]: -77.7% (active)
- growth [6]: -61.5% (active)
- growth [7]: -48.9% (active)
- growth [8]: -96.1% (active)
- growth [9]: -79.3% (active)
- growth [10]: -6.21% (active)
- growth [12]: -86.4% (active)
- growth [13]: -85.8% (active)
- growth [14]: -80.6% (active)
- growth [15]: -66.2% (active)
- growth [16]: -76.1% (active)
- growth [17]: -93% (active)
- growth [18]: -76.5% (active)
- growth [19]: -89.2% (active)

SMILES: COc1ccc(Nc2c3c4c(cccc4[nH]c2=O)C(=O)c2ccccc2-3)cc1
- growth [1]: 4.11% (active)
- growth [2]: 17%
- growth [3]: 28%
- growth [4]: -44.4% (active)
- growth [5]: 15.5%
- growth [6]: -20.4% (active)
- growth [7]: 20.6%
- growth [8]: 12.1%
- growth [9]: -64.5% (active)
- growth [10]: -20.9% (active)
- growth [11]: -19% (active)
- growth [12]: 41.1%
- growth [13]: -20.5% (active)
- growth [15]: 21.4%
- growth [16]: -52.4% (active)
- growth [17]: -31.3% (active)
- growth [18]: 64.1%
- growth [19]: 11.7%

SMILES: NC(=O)c1cc(I)ccc1NC(=O)/C=C/c1ccccc1Cl
- growth [1]: 43.4%
- growth [2]: 44.1%
- growth [3]: 83%
- growth [4]: 0.527% (active)
- growth [5]: 48.3%
- growth [6]: -45.9% (active)
- growth [7]: 15.7%
- growth [8]: 48.1%
- growth [9]: -26.7% (active)
- growth [10]: -18.8% (active)
- growth [11]: 5.46% (active)
- growth [12]: 67.5%
- growth [13]: 23.3%
- growth [14]: -17.9% (active)
- growth [15]: 36.8%
- growth [17]: -35.7% (active)
- growth [18]: 65.7%
- growth [19]: 4.96% (active)

SMILES: COc1ccc(-c2nc3ccc(-c4nc5ccc(N6CCN(c7ccc(F)cc7)CC6)cc5[nH]4)cc3[nH]2)cc1OC
- growth [1]: 60.7%
- growth [2]: 66.6%
- growth [3]: 75.6%
- growth [4]: 71.1%
- growth [5]: 63.6%
- growth [6]: 45.3%
- growth [7]: 77.3%
- growth [8]: 79.5%
- growth [9]: 30.4%
- growth [10]: 80.3%
- growth [11]: 17.7%
- growth [12]: 43.9%
- growth [13]: 107%
- growth [14]: 68.6%
- growth [15]: 82.6%
- growth [16]: 76%
- growth [17]: 68.2%
- growth [18]: 104%
- growth [19]: 61.8%

SMILES: CC1=CC(C)(C)Nc2ccc(Cc3ccc4c(c3)C(C)=CC(C)(C)N4)cc21
- growth [1]: 97.1%
- growth [2]: 88.4%
- growth [3]: 94.1%
- growth [4]: 104%
- growth [5]: 99.7%
- growth [6]: 68%
- growth [7]: 78.5%
- growth [8]: 97.1%
- growth [9]: 125%
- growth [10]: 98.1%
- growth [11]: 114%
- growth [12]: 87.2%
- growth [13]: 86.1%
- growth [14]: 79.6%
- growth [15]: 103%
- growth [16]: 139%
- growth [17]: 96.6%
- growth [18]: 93.7%
- growth [19]: 96.1%

SMILES: CCC([N+](=O)[O-])S(=O)(=O)c1ccc(C)cc1 (configuration not stated)
- growth [1]: 93.2%
- growth [2]: 102%
- growth [3]: 84.7%
- growth [4]: 104%
- growth [5]: 87.9%
- growth [6]: 89.3%
- growth [7]: 96.7%
- growth [8]: 89.4%
- growth [9]: 115%
- growth [10]: 160%
- growth [11]: 115%
- growth [12]: 143%
- growth [13]: 103%
- growth [14]: 97.1%
- growth [15]: 126%
- growth [16]: 111%
- growth [17]: 94.5%
- growth [18]: 102%
- growth [19]: 103%
